In PubChem BioAssay (NCI) one finds growth inhibition data, which are given here for ten molecules.

About 79,000 compounds went through this panel and 15% of them were active in at least one assay; those are over-represented in the sample as a whole. Unmarked numbers belong to inactive results. Active and inactive are the calls of the source. No stated cut-off is given here; in the data, active means growth inhibition above about 70%; inactive means the rest.

The nature of experiment [1]: NCI Yeast Anticancer Drug Screen. Data for the rad50 strain (AID 155).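 Further: 0% = growth of vehicle-only cultures of the same strain.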 The note with it: S. cerevisiae rad50 strain growth inhibition, active compounds read high. Summed up: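 Yeast carrying a defined DNA repair defect were exposed to test compounds, and growth was compared with vehicle-treated controls to give percent inhibition.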
A short description of experiment [2]: NCI Yeast Anticancer Drug Screen. Data for the mec2-1 strain (AID 157). The note with it: S. cerevisiae mec2-1 strain, active compounds read high. Summed up: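 Growth inhibition is read against vehicle-treated controls after compound exposure of the mec2-1 yeast strain, which is defective in DNA damage repair or cell cycle control.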
Experiment [3] in a line: NCI Yeast Anticancer Drug Screen. Data for the sgs1 mgt1 strain (AID 161).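 Further: 0% = growth of cultures given vehicle only.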 Particulars: S. cerevisiae sgs1 mgt1 strain, active compounds read high. Summed up:
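Yeast cells carrying a defined DNA-repair defect were exposed to test compounds. Growth inhibition was measured relative to vehicle-treated controls.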

Experiment [4] is described as follows: NCI Yeast Anticancer Drug Screen. Data for the cln2 rad14 strain (AID 165).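 Further: 0% = growth equal to vehicle treated cultures.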 Particulars: S. cerevisiae cln2 rad14 strain, active compounds read high. Summed up:
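Growth inhibition, relative to vehicle-treated controls, is the read-out. The test organism is a yeast strain with defined genetic alterations, cln2 rad14.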

Experiment [5] in a line: NCI Yeast Anticancer Drug Screen. Data for the bub3 strain (AID 167). Particulars: S. cerevisiae bub3 mutant strain, active compounds read high. Summed up:
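Compounds were applied to a genetically altered yeast strain carrying a cell-cycle control defect. Growth inhibition was scored against vehicle-treated controls.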

The nature of experiment [6]: NCI Yeast Anticancer Drug Screen. Data for the mlh1 rad18 strain (AID 175). Particulars: S. cerevisiae mlh1 rad18 strain growth inhibition, active compounds read high. Summed up: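 Cells of a genetically altered yeast strain, deficient in DNA damage repair, were treated with compound. Their growth was then compared with that of vehicle-treated cultures to give inhibition.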

The mark [7] stands for this setting: at 5.0 µM (retest, dose inferred, filed as 0.5).
The mark [8] stands for this setting: at 50.0 µM (retest, dose inferred, filed as 5.0).

For `CCOc1ccc(NC(=O)/C(=N\N)C(C(=O)OC)c2nc3ccc(Cl)cc3[nH]c2=O)cc1` (stereo not given), the growth inhibition in experiment [1] (setting [7]) is -14%; in experiment [1] (setting [8]), -17%; in experiment [1] (at 50.0 µM), -12.9%; in experiment [2] (setting [7]), -1%; in experiment [2] (setting [8]), -10%; in experiment [2] (at 50.0 µM), -13.1%. For the same molecule, the growth inhibition in experiment [3] (setting [7]) is -8%; in experiment [3] (setting [8]) it was -3%; in experiment [3] (at 50.0 µM) it was -24.4%; in experiment [4] (setting [7]) it was -25%; in experiment [4] (setting [8]) it was -8%; in experiment [4] (at 50.0 µM) it was 80.2% (active). Moreover, the growth inhibition is -6% in experiment [5] (setting [7]); 5% in experiment [5] (setting [8]); -26.5% in experiment [5] (at 50.0 µM); -7% in experiment [6] (setting [7]); -8% in experiment [6] (setting [8]); -1.5% in experiment [6] (at 50.0 µM).
For `O=C1c2ccccc2C(=O)c2c(O)c(Cl)cc(O)c21`, the growth inhibition is 3% in experiment [1] (setting [7]); 20% in experiment [1] (setting [8]); 15.9% in experiment [1] (at 50.0 µM); 2% in experiment [2] (setting [7]); 26% in experiment [2] (setting [8]); 1.3% in experiment [2] (at 50.0 µM). Moreover, the growth inhibition was 7% in experiment [3] (setting [7]); 71% (active) in experiment [3] (setting [8]); 38.3% in experiment [3] (at 50.0 µM); 5% in experiment [4] (setting [7]); 9% in experiment [4] (setting [8]); -55.6% in experiment [4] (at 50.0 µM). Moreover, the growth inhibition in experiment [5] (setting [7]) was 4%; in experiment [5] (setting [8]), 38%; in experiment [5] (at 50.0 µM) it was -2.2%; in experiment [6] (setting [7]) it was 6%; in experiment [6] (setting [8]), 57%; in experiment [6] (at 50.0 µM) it was 78% (active).
In the case of `Oc1c(Cl)cc(Cl)cc1C(c1cc(Cl)cc(Cl)c1O)C(Cl)(Cl)Cl`, the growth inhibition in experiment [1] (setting [7]) is -2%; in experiment [1] (setting [8]) it was 99% (active); in experiment [1] (at 50.0 µM), 99% (active); in experiment [2] (setting [7]), 0%; in experiment [2] (setting [8]), 100% (active); in experiment [2] (at 50.0 µM), 99.5% (active). Also, the growth inhibition in experiment [3] (setting [7]) is -4%; in experiment [3] (setting [8]), 99% (active); in experiment [3] (at 50.0 µM), 99.5% (active); in experiment [4] (setting [7]), -2%; in experiment [4] (setting [8]), 97% (active); in experiment [4] (at 50.0 µM) it was 98.7% (active). The growth inhibition was -2% in experiment [5] (setting [7]); 99% (active) in experiment [5] (setting [8]); 99.2% (active) in experiment [5] (at 50.0 µM); 0% in experiment [6] (setting [7]); 99% (active) in experiment [6] (setting [8]); 99.2% (active) in experiment [6] (at 50.0 µM).
As to `O/N=C1\c2ccccc2-c2ccc(F)cc21`, the growth inhibition in experiment [1] (setting [7]) is 20%; in experiment [1] (setting [8]) it was 90% (active); in experiment [1] (at 50.0 µM) it was 95% (active); in experiment [2] (setting [7]), 7%; in experiment [2] (setting [8]) it was 73% (active); in experiment [2] (at 50.0 µM) it was 84.2% (active). Besides, the growth inhibition was 13% in experiment [3] (setting [7]); 87% (active) in experiment [3] (setting [8]); 91.6% (active) in experiment [3] (at 50.0 µM); 5% in experiment [4] (setting [7]); 71% (active) in experiment [4] (setting [8]); 63% in experiment [4] (at 50.0 µM). The growth inhibition in experiment [5] (setting [7]) is 1%; in experiment [5] (setting [8]), 77% (active); in experiment [5] (at 50.0 µM) it was 91.1% (active); in experiment [6] (setting [7]), 13%; in experiment [6] (setting [8]), 78% (active); in experiment [6] (at 50.0 µM), 93.8% (active).
Turning to `Cc1cc(C)c(C#N)c(Sc2nc(C)c([N+](=O)[O-])c(C)c2C#N)n1`, the growth inhibition is 56% in experiment [1] (setting [7]); 54% in experiment [1] (setting [8]); 66.7% in experiment [1] (at 50.0 µM); 37% in experiment [2] (setting [7]); 44% in experiment [2] (setting [8]); 29.7% in experiment [2] (at 50.0 µM). Also, the growth inhibition in experiment [3] (setting [7]) is 49%; in experiment [3] (setting [8]) it was 54%; in experiment [3] (at 50.0 µM), 84.5% (active); in experiment [4] (setting [7]), 41%; in experiment [4] (setting [8]), 51%; in experiment [4] (at 50.0 µM), 42.3%. In addition, the growth inhibition in experiment [5] (setting [7]) was 51%; in experiment [5] (setting [8]), 61%; in experiment [5] (at 50.0 µM), 15%; in experiment [6] (setting [7]), 57%; in experiment [6] (setting [8]) it was 55%; in experiment [6] (at 50.0 µM) it was 54.6%.
Regarding `CN1CSC(=S)N(Cc2ccccc2)C1`, the growth inhibition in experiment [1] (setting [7]) is 20%; in experiment [1] (setting [8]), 78% (active); in experiment [1] (at 50.0 µM), 73.6% (active); in experiment [2] (setting [7]), -5%; in experiment [2] (setting [8]), 76% (active); in experiment [2] (at 50.0 µM) it was 87.8% (active). For the same molecule, the growth inhibition in experiment [3] (setting [7]) was 15%; in experiment [3] (setting [8]), 67%; in experiment [3] (at 50.0 µM) it was 86.6% (active); in experiment [4] (setting [7]) it was 19%; in experiment [4] (setting [8]) it was 41%; in experiment [4] (at 50.0 µM), 21.2%. Besides, the growth inhibition in experiment [5] (setting [7]) was 25%; in experiment [5] (setting [8]), 90% (active); in experiment [5] (at 50.0 µM), 88.3% (active); in experiment [6] (setting [7]) it was -2%; in experiment [6] (setting [8]), 89% (active); in experiment [6] (at 50.0 µM), 75.3% (active).
Turning to `O=C(CCl)N1c2ccccc2Sc2c1ccc1ccccc21`, the growth inhibition in experiment [1] (setting [7]) is 25%; in experiment [1] (setting [8]), 90% (active); in experiment [1] (at 50.0 µM) it was 82.7% (active); in experiment [2] (setting [7]) it was 39%; in experiment [2] (setting [8]), 90% (active); in experiment [2] (at 50.0 µM), 63.9%. The growth inhibition in experiment [3] (setting [7]) is 47%; in experiment [3] (setting [8]) it was 94% (active); in experiment [3] (at 50.0 µM), 90.6% (active); in experiment [4] (setting [7]) it was 20%; in experiment [4] (setting [8]), 69%; in experiment [4] (at 50.0 µM), 19.8%. For the same molecule, the growth inhibition in experiment [5] (setting [7]) was 56%; in experiment [5] (setting [8]), 91% (active); in experiment [5] (at 50.0 µM), 72.2% (active); in experiment [6] (setting [7]), 46%; in experiment [6] (setting [8]) it was 90% (active); in experiment [6] (at 50.0 µM) it was 83.4% (active).
On to `Cc1cccc2c(N)c3ccccc3nc12`, for which the growth inhibition in experiment [1] (setting [7]) is 12%; in experiment [1] (setting [8]), 57%; in experiment [1] (at 50.0 µM), 87.7% (active); in experiment [2] (setting [7]), 3%; in experiment [2] (setting [8]) it was 13%; in experiment [2] (at 50.0 µM), 43.3%. For the same molecule, the growth inhibition in experiment [3] (setting [7]) was 1%; in experiment [3] (setting [8]), 7%; in experiment [3] (at 50.0 µM), 73.7% (active); in experiment [4] (setting [7]), 6%; in experiment [4] (setting [8]), 15%; in experiment [4] (at 50.0 µM), 45.6%. The growth inhibition in experiment [5] (setting [7]) is 0%; in experiment [5] (setting [8]), -9%; in experiment [5] (at 50.0 µM), 45%; in experiment [6] (setting [7]), 6%; in experiment [6] (setting [8]) it was 24%; in experiment [6] (at 50.0 µM), 67.8%.
Turning to `CCCCCCC1N=C(N)N=C(N)N1c1cccc(Cl)c1` (stereo not given), the growth inhibition in experiment [1] (setting [7]) is 17%; in experiment [1] (setting [8]), 61%; in experiment [1] (at 50.0 µM), -25.1%; in experiment [2] (setting [7]), 10%; in experiment [2] (setting [8]) it was 56%; in experiment [2] (at 50.0 µM) it was 48.8%. For the same molecule, the growth inhibition was 8% in experiment [3] (setting [7]); 55% in experiment [3] (setting [8]); 46.4% in experiment [3] (at 50.0 µM); 1% in experiment [4] (setting [7]); 24% in experiment [4] (setting [8]); -53.5% in experiment [4] (at 50.0 µM). Further, the growth inhibition was 34% in experiment [5] (setting [7]); 81% (active) in experiment [5] (setting [8]); 52.9% in experiment [5] (at 50.0 µM); 7% in experiment [6] (setting [7]); 98% (active) in experiment [6] (setting [8]); 89.6% (active) in experiment [6] (at 50.0 µM).
With `CCOc1cc(F)c([N+](=O)[O-])cc1[N+](=O)[O-]`, the growth inhibition in experiment [1] (setting [7]) was 92% (active); in experiment [1] (setting [8]) it was 99% (active); in experiment [1] (at 50.0 µM) it was 98.7% (active); in experiment [2] (setting [7]) it was 94% (active); in experiment [2] (setting [8]), 100% (active); in experiment [2] (at 50.0 µM) it was 54.4%. Moreover, the growth inhibition in experiment [3] (setting [7]) was 96% (active); in experiment [3] (setting [8]), 99% (active); in experiment [3] (at 50.0 µM) it was 51.5%; in experiment [4] (setting [7]), 97% (active); in experiment [4] (setting [8]), 100% (active); in experiment [4] (at 50.0 µM), 98.4% (active). Moreover, the growth inhibition in experiment [5] (setting [7]) was 91% (active); in experiment [5] (setting [8]), 99% (active); in experiment [5] (at 50.0 µM), 99% (active); in experiment [6] (setting [7]), 92% (active); in experiment [6] (setting [8]), 100% (active); in experiment [6] (at 50.0 µM), 98.5% (active).
